GPR151 ag: activates the human receptor GPR151 | 650,000 compounds, 1% hits | Q8TDV0 | activation, % at 11.2 µM | PathHunter beta-arrestin GPR151 cells, luminescence; in the data active = activation above about 4.9%;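 note: 0% = median of compound wells and 100% = cells with positive control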
FBW7 activator: human FBW7 E3 ligase activation, primary screen; AlphaScreen FBW7–phospho-cyclin E peptide binding, activator screen; Q969H0; normalized activity (activation), % at 26.1 µM; AID 1259310; 650,000 compounds, 0.13% hits; in the data active = normalized activity above about 1.9%;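 note: purified mutant Fbw7 with reduced substrate affinity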
MITF inh: blocks human microphthalmia-associated transcription factor; AID 1259374; AlphaScreen MITF homodimerization, bead proximity signal; 650,000 compounds, 0.91% hits; inhibition, % at 2.6 µM; in the data active = inhibition above about 50%;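 note: 0% = vehicle wells with protein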
Target sequence (O75030 whole entry, looked up): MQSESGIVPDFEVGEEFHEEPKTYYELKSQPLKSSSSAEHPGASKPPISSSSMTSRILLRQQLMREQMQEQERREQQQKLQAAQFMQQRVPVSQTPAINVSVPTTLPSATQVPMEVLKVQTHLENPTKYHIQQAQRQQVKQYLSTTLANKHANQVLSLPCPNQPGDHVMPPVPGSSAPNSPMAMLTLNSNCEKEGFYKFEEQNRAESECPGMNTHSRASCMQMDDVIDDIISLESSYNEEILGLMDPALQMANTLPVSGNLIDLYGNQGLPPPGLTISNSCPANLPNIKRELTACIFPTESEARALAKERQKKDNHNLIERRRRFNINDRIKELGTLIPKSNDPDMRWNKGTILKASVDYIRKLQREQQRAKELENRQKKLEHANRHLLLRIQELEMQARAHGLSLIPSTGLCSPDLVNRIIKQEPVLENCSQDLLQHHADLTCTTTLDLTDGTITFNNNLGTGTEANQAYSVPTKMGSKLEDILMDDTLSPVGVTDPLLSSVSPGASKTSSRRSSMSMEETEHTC
TEAD-YAP block: TEAD-YAP interaction inhibition | HEK-TIYL cells, TEAD-Gal4/YAP UAS-luciferase luminescence | inhibition, % at 9.12 µM | 640,000 compounds, 1.4% hits; in the data active = inhibition above about 32%;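 note: 0% = median of test compound wells and 100% = reference inhibitor wells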
GPR151 confirm: human GPR151 activation, confirmation screen; shares compounds with GPR151 ag; GPR151 PathHunter beta-arrestin cells, luminescence, 90 min; % of EA-reagent control over plate median; activation, % at 11.2 µM; 6,700 tested, under 10 active;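 active = mean percent activation across replicates above the confirmation screen cutoff of 4.91%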
GPR119 counter: counter-screen for GPR151 activators: effect on human GPR119 | shares compounds with GPR151 ag | GPR119 PathHunter beta-arrestin cells, luminescence, 90 min; 0 = compound-well median, 100 = enzyme-acceptor control | activation, % at 11.2 µM | 6,700 compounds, 0.3% hits | AID 1508611;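 active = mean percent activation in the counterscreen above 29.09%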;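 note: counterscreen on off-target GPR119 to flag nonselective hits from the GPR151 activator screen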
Active calls of the source: *; · = not tested or not shown; ! = not confirmed by another sample. The list is not random: actives were taken first. Their share in the collection is about 3.5%.

SMILES	GPR151 ag	FBW7 activator	MITF inh	TEAD-YAP block	GPR151 confirm	GPR119 counter
Cc1cc(C(=O)NC(CC(C)C)C(=O)O)cc(C)c1[N+](=O)[O-] (stereo not drawn)	0	0	-21	-5	·	·
CCOC(=O)C1(CCc2ccccc2)CCN(C(=O)CSc2ncccn2)CC1	5.6*	0	5	-7	1	-3
O=C(c1ccc2ccccc2n1)N1CCOCC1	5.4*	0	7	7	0	-5
CC(=O)c1ccc(NC(=O)C(Cc2ccccc2)n2cccc2)cc1 (stereo not drawn)	5.2*	0	7	5	-1	6
CCCCOc1ccc(C(=O)Nc2nc(-c3ccc(OC)cc3OC)cs2)cc1	1	0	-12	-1	·	·
O=C(CN1CCOCC1)Nc1ccc(F)c(F)c1F	0	0	4	8	·	·
C/C(=N\N=C(/C)c1ccc2c(c1)OCO2)c1ccc2c(c1)OCO2	-1	0	1	-7	·	·
CC(=O)Nc1ccc2nc(NC(=O)C3CCCCC3)sc2c1	1	0	13	1	·	·
NS(=O)(=O)c1ccc(CNS(=O)(=O)c2ccc(F)c(F)c2)cc1	-1	0	10	-2	·	·
CCN1CCN(C(=O)c2cc(S(=O)(=O)N3CCCCC3)c[nH]2)CC1	-1	0	-1	-6	·	·
O=C(Cn1cnc2c(oc3ccccc32)c1=O)N1CCCCC1	-1	0	10	-1	·	·
CC1(C)NC(=O)N(c2ccc([N+](=O)[O-])c(C(F)(F)F)c2)C1=O	5.5*!	0	-14	1	1	-3
CCOC(=O)C1=C(C)N=c2s/c(=C\c3ccc(Cl)cc3Cl)c(=O)n2C1c1ccc(N(C)C)cc1 (stereo not drawn)	0	0	2	3	·	·
Cc1ccc(C(=O)N/C(=C/c2ccco2)C(=O)Nc2ccc(C)cc2C)cc1	5.1*	0	25	-5	-1	-10
CC(=O)CN1C(=O)C(=O)c2cc(Br)ccc21	0	0	24	10	·	·
CCCCC1=CC2=C(c3ccco3)C(=O)C(C)(OC(=O)c3ccc(Cl)nc3)C(=O)C2=CO1 (stereo not drawn)	6.5*	0	-7	·	0	-16
CCCC1=NN(S(=O)(=O)c2ccc(C)cc2)C(O)(C(F)(F)F)C1 (stereo not drawn)	5.5*	0	14	-3	0	-2
Cc1ccc(CS(=O)Cc2ccc(C(=O)N3CCN(c4ccccc4)CC3)o2)cc1 (stereo not drawn)	-1	1	11	17	·	·
COc1cc(Br)cc(/C=N/N=C2\NC(=O)C(CC(=O)O)S2)c1O (stereo not drawn)	-2	0	15	-4	·	·
O=C1c2ccccc2C(=O)N1c1ccccc1	-2	0	21	9	·	·
CCOc1ccc(NC(=O)c2sc3ncn(CC(=O)N4CC(C)CC(C)C4)c(=O)c3c2C)cc1 (stereo not drawn)	6.3*	0	2	20	-1	0
COc1ccc(C(C)=O)cc1Cn1nnc(-c2cccc(C(F)(F)F)c2)n1	1	0	-4	7	·	·
O=C(COC(=O)c1ccc(O)cc1)NC1CCCCCC1	1	0	-6	-6	·	·
Cc1ccc(-c2cc(C(F)(F)F)n3nc(C(=O)NN4CCOCC4)cc3n2)cc1C	5.3*	0	13	3	0	9
O=C(Nc1cc(Cl)ccc1O)c1nn2c(C(F)(F)F)cc(-c3ccccc3)nc2c1Br	0	1	19	-5	·	·
SMILES	GPR151 ag	FBW7 activator	MITF inh	TEAD-YAP block	GPR151 confirm	GPR119 counter
COC(=O)c1ccc(NC(=O)/C=C/c2ccccc2Cl)cc1	6.1*	1	5	-5	0	6
COc1ccc(N2CCN(CC(O)COCc3ccc4c(c3)OCO4)CC2)cc1 (stereo not drawn)	0	0	11	12	·	·
CCNC(=O)C(=O)N/N=C/c1ccccc1	8.2*	0	-3	-2	0	-4
CNC(=O)/C=C/c1cccc(C(F)(F)F)c1	6.1*	0	-9	7	0	3
CCOC(=O)C1C(=O)CC(C)(O)C(C(=O)OCC)C1c1ccc(C)cc1 (stereo not drawn)	0	0	8	13	·	·
COc1ccccc1N=C1C(=O)Nc2ccc(Br)cc21	0	0	11	-3	·	·
O=c1[nH]c(CN2CCCCC2)nc2sc3c(c12)CCC3	-1	1	-1	3	·	·
